# Laboratory results as given in PubChem BioAssay (Tox21).
# Values without a mark were called inactive. Records with an inconclusive call do not appear. Where a call stands in place of a potency, no number is given. Calls of active or inactive are those of the source. Calls follow the shape of the dose curve; as a rule, active = well fitted curve in the direction sought with a large enough effect in the repeat runs; inconclusive = weak or mixed curves; inactive = no such curve, though single readings can be large; an effect the other way counts as inactive or inconclusive.
# How the values were obtained:
# [1] = qHTS RealTime-Glo MT Cell Viability Assay in HEK293 cells - 0 hour (AID 1224880); also: nearly all actives have a fitted effect of over 45% in size; also: potency is read from the fitted curve at half-maximal effect; as to activity change, negative = cytotoxicity: top concentration of the series differs between compounds
# Outline: (§1)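 Tox21 screen in HEK293 using RealTime-Glo MT chemistry, with cells and reagent co-dispensed. Luminescence proportional to viable cell number was captured at intervals during 40 h compound exposure at 37 C.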
# [2] = A CellTox Green Cytotoxicity Assay to monitor cytotoxicity in HEK293 cells - 32 hour (AID 1224881); also: nearly all actives have a fitted effect of over 40% in size; also: potency is read from the fitted curve at half-maximal effect
# Outline: (§2)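 Seeding of HEK293 cells together with cytotoxicity dye preceded a 5 h incubation at 37 C/5% CO2. Test compounds in DMSO were then added and fluorescence monitored across 40 h.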
# [3] = A CellTox Green Cytotoxicity Assay to monitor cytotoxicity in HepG2 cells - 0 hour (AID 1224882); also: nearly all actives have a fitted effect of over 35% in size
# Outline: (§3)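 Nonlytic assay: viable cells exclude the dye, so fluorescence scales with cell death. HepG2 at 600 cells/well, compounds added after 5 h, signal read across 40 h.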
# [4] = A CellTox Green Cytotoxicity Assay to monitor cytotoxicity in HepG2 cells - 32 hour (AID 1224883); also: nearly all actives have a fitted effect of over 50% in size; also: potency is read from the fitted curve at half-maximal effect
# Outline: as §3
# [5] = A CellTox Green Cytotoxicity Assay to monitor cytotoxicity in HEK293 cells - 8 hour (AID 1224884); also: nearly all actives have a fitted effect of over 35% in size
# Outline: as §2
# [6] = qHTS RealTime-Glo MT Cell Viability Assay in HepG2 cells - 16 hour (AID 1224885); also: nearly all actives have a fitted effect of over 50% in size; also: potency is read from the fitted curve at half-maximal effect
# Outline: (§4)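 Cells + NanoLuc/prosubstrate dispensed (600 cells/well) → 5 h at 37 C/5% CO2 → compounds in DMSO transferred → 40 h incubation at 37 C, luminescence read at 0, 8, 16, 24, 32, 40 h.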
# [7] = qHTS RealTime-Glo MT Cell Viability Assay in HEK293 cells - 24 hour (AID 1224886); also: nearly all actives have a fitted effect of over 50% in size; also: potency is read from the fitted curve at half-maximal effect; as to activity change, negative = cytotoxicity: top concentration of the series differs between compounds
# Outline: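 Tox21 10K qHTS, HEK293, 600 cells/well, RealTime-Glo reagent co-dispensed with cells; 5 h preincubation, compound by pintool, 37 C, luminescence at 0–40 h.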
# [8] = qHTS RealTime-Glo MT Cell Viability Assay in HEK293 cells - 8 hour (AID 1224887); also: nearly all actives have a fitted effect of over 50% in size; also: potency is read from the fitted curve at half-maximal effect; as to activity change, negative = cytotoxicity: top concentration of the series differs between compounds
# Outline: as §1
# [9] = A CellTox Green Cytotoxicity Assay to monitor cytotoxicity in HEK293 cells - 16 hour (AID 1224888); also: nearly all actives have a fitted effect of over 35% in size
# Outline: as §2
# [10] = qHTS RealTime-Glo MT Cell Viability Assay in HepG2 cells - 0 hour (AID 1224889); also: nearly all actives have a fitted effect of over 50% in size
# Outline: as §4
smiles,measurement,setting,value
CC(N)CN (stereo not given),Potency,[1],inactive
same,Potency,[2],inactive
same,Potency,[3],inactive
same,Potency,[4],inactive
same,Potency,[5],inactive
same,Potency,[6],inactive
same,Potency,[7],inactive
same,Potency,[8],inactive
same,Potency,[9],inactive
same,Potency,[10],inactive
[O]=[Bi],"activity change, negative = cytotoxicity",[1],1.4% [at 6.97 µM]
same,cytotoxicity increase,[2],-0.855% [at 6.97 µM]
same,cytotoxicity,[3],1.27% [at 6.97 µM]
same,cytotoxicity increase,[4],-9.49% [at 6.97 µM]
same,cytotoxicity increase,[5],-5.25% [at 6.97 µM]
same,"activity change, negative = cytotoxic",[6],1.05% [at 6.97 µM]
same,"activity change, negative = cytotoxicity",[7],5.04% [at 6.97 µM]
same,"activity change, negative = cytotoxicity",[8],1.28% [at 6.97 µM]
same,activity change,[9],"-2.4% [at 6.97 µM, stronger effect = higher value]"
same,"activity change, negative = cytotoxicity",[10],1.28% [at 6.97 µM]
CCOC(=O)c1ccccc1C,Potency,[1],inactive
same,Potency,[2],inactive
same,Potency,[3],inactive
same,Potency,[4],inactive
same,Potency,[5],inactive
same,Potency,[6],inactive
same,Potency,[7],inactive
same,Potency,[8],inactive
same,Potency,[9],inactive
O=C(O)c1ccccc1NCCc1ccccc1,Potency,[1],inactive
same,Potency,[2],inactive
same,Potency,[3],inactive
same,Potency,[4],inactive
same,Potency,[5],inactive
same,Potency,[6],inactive
same,Potency,[7],inactive
same,Potency,[8],inactive
same,Potency,[9],inactive
same,Potency,[10],inactive
CC(C)OCC1CO1 (stereo not given),Potency,[1],inactive
same,Potency,[2],inactive
same,Potency,[3],inactive
same,Potency,[4],inactive
same,Potency,[5],inactive
same,Potency,[6],inactive
same,Potency,[7],inactive
same,Potency,[8],inactive
same,Potency,[9],inactive
same,Potency,[10],inactive
CC[C@H](NC(=O)c1cc(F)ccc1NS(=O)(=O)c1cccc2cccnc12)c1ccccc1,Potency,[1],23.2 µM (active)
same,Potency,[2],inactive
same,Potency,[3],inactive
same,Potency,[4],inactive
same,Potency,[5],inactive
same,Potency,[6],46.3 µM (active)
same,Potency,[7],inactive
same,Potency,[8],inactive
same,Potency,[9],inactive
CC(=O)Oc1ccc(C(=C2CCCCC2)c2ccc(OC(C)=O)cc2)cc1,Potency,[1],inactive
same,Potency,[2],inactive
same,Potency,[3],inactive
same,Potency,[4],inactive
same,Potency,[5],inactive
same,Potency,[6],inactive
same,Potency,[7],inactive
same,Potency,[8],inactive
same,Potency,[9],inactive
CCCOc1ccc(S(=O)(=O)N2CCN(CC)CC2)cc1-c1nc2c(CC)n(Cc3ccccn3)nc2c(=O)[nH]1,Potency,[1],inactive
same,Potency,[2],inactive
same,Potency,[3],inactive
same,Potency,[4],inactive
same,Potency,[5],inactive
same,Potency,[6],inactive
same,Potency,[7],inactive
same,Potency,[8],inactive
same,Potency,[9],inactive
same,Potency,[10],inactive
O=C(NCCCN1CCOCC1)c1ccc(Cl)cc1,Potency,[1],inactive
same,Potency,[2],inactive
same,Potency,[3],inactive
same,Potency,[4],inactive
same,Potency,[5],inactive
same,Potency,[6],inactive
same,Potency,[7],inactive
same,Potency,[8],inactive
same,Potency,[9],inactive
same,Potency,[10],inactive
Cc1nc2ccccn2c(=O)c1CCN1CCC(C(=O)c2ccc(F)cc2)CC1,Potency,[1],inactive
same,Potency,[2],inactive
same,Potency,[3],inactive
same,Potency,[4],inactive
same,Potency,[5],inactive
same,Potency,[6],inactive
same,Potency,[7],7.56 µM (active)
same,Potency,[8],8.49 µM (active)
same,Potency,[9],inactive
same,Potency,[10],inactive
Cc1cc(O)c(C(C)C)cc1Cl,Potency,[1],inactive
same,Potency,[2],38.9 µM (active)
same,Potency,[3],inactive
same,Potency,[4],34.7 µM (active)
same,Potency,[5],inactive
same,Potency,[6],inactive
same,Potency,[7],inactive
same,Potency,[8],inactive
same,Potency,[9],inactive
O=C(O)c1c(O)c(-c2ccccc2)nc2ccccc12,Potency,[1],inactive
same,Potency,[2],inactive
same,Potency,[3],inactive
same,Potency,[4],inactive
same,Potency,[5],inactive
same,Potency,[6],inactive
same,Potency,[7],inactive
same,Potency,[8],inactive
same,Potency,[9],inactive
same,Potency,[10],inactive
CCCOCCOCCO,Potency,[1],inactive
same,Potency,[2],inactive
same,Potency,[3],inactive
same,Potency,[4],inactive
same,Potency,[5],inactive
same,Potency,[6],inactive
same,Potency,[7],inactive
same,Potency,[8],inactive
same,Potency,[9],inactive
same,Potency,[10],inactive
COc1ccc(C(=O)c2cccc(O)c2)c(OC)c1,Potency,[1],inactive
same,Potency,[2],inactive
same,Potency,[3],inactive
same,Potency,[4],inactive
same,Potency,[5],inactive
same,Potency,[6],inactive
same,Potency,[7],inactive
same,Potency,[8],inactive
same,Potency,[9],inactive
same,Potency,[10],inactive
O=S(=O)(c1ccccc1)c1ccc(Cl)cc1,Potency,[1],inactive
same,Potency,[2],inactive
same,Potency,[3],inactive
same,Potency,[4],inactive
same,Potency,[5],inactive
same,Potency,[6],inactive
same,Potency,[7],inactive
same,Potency,[8],inactive
same,Potency,[9],inactive
CCOC(=O)OCC,Potency,[1],inactive
same,Potency,[2],inactive
same,Potency,[3],inactive
same,Potency,[4],inactive
same,Potency,[5],inactive
same,Potency,[6],inactive
same,Potency,[7],inactive
same,Potency,[8],inactive
same,Potency,[9],inactive
same,Potency,[10],inactive
CCOC(=O)c1ccccc1OC,Potency,[1],inactive
same,Potency,[2],inactive
same,Potency,[3],inactive
same,Potency,[4],inactive
same,Potency,[5],inactive
same,Potency,[6],inactive
same,Potency,[7],inactive
same,Potency,[8],inactive
same,Potency,[9],inactive
same,Potency,[10],inactive
COC(=O)[C@@H]1CC2=CC(=O)CC[C@]2(C)[C@@]23O[C@@H]2C[C@@]2(C)[C@@H](CC[C@@]24CCC(=O)O4)[C@H]13,Potency,[1],inactive
same,Potency,[2],inactive
same,Potency,[3],inactive
same,Potency,[4],inactive
same,Potency,[5],inactive
same,Potency,[6],inactive
same,Potency,[7],inactive
same,Potency,[8],inactive
same,Potency,[9],inactive
same,Potency,[10],inactive
O=S1OCCO1,Potency,[1],inactive
same,Potency,[2],inactive
same,Potency,[3],inactive
same,Potency,[4],inactive
same,Potency,[5],inactive
same,Potency,[6],inactive
same,Potency,[7],inactive
same,Potency,[8],inactive
same,Potency,[9],inactive
same,Potency,[10],inactive
CCn1nc(C)c2c1C(=O)NCC(c1ccc(O)cc1)=N2,Potency,[1],inactive
same,Potency,[2],inactive
same,Potency,[3],inactive
same,Potency,[4],inactive
same,Potency,[5],inactive
same,Potency,[6],inactive
same,Potency,[7],inactive
same,Potency,[8],inactive
same,Potency,[9],inactive
same,Potency,[10],inactive
